This is a sample that favours compounds with a hit; in the whole collection about 2.6% have one here.
aDG glyco act: activators of alpha-DG glycosylation, primary screen, uHTS, Pro5-aDG cells, AlphaScreen; activation, % at 10 µM; alpha-DG glycosylation AlphaScreen (IIH6); 0% Pro5, 100% B10-LARGE cell signal; 0.22% of 360,000 active;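 active = activation of at least 8% versus controls, or a plate z-score of at least 8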;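 note: Pro5 are CHO cells carrying HIG-tagged alpha-DG that lacks glycosylation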
LGR2 antag: inhibitors of bursicon-induced LGR2 CRE-luciferase signal, primary screen, cell-based, HEK293, CRE-luciferase reporter, bursicon stimulation; Drosophila bursicon receptor LGR2 (rickets); bursicon-stimulated, 4 h; inhibition, % at 9.99 µM; 0.35% of 380,000 active; AID 720647, 2013;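 active = drop in luminescence signal, shown as inhibition above about 50% in the replicate tests, limit read from the data, passing the limit was not always enough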;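 note: agonist challenge used bursicon conditioned medium at about half maximal strength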
TWEAK-Fn14 inh: inhibitors of TWEAK-Fn14 signaling, primary screen, luciferase reporter cells, uHTS. TWEAK-stimulated Fn14 reporter cells, luciferase luminescence, 8 h. inhibition, % at 10 µM. 2% of 360,000 active. AID 1159606, 2016; in the data active = inhibition above about 50%
LMP1 NFkB inh: EBV LMP1-driven NF-kappaB luciferase reporter inhibitors, primary screen, cell-based, luminescence, single point. LMP1-induced NF-kappaB luciferase reporter cells. inhibition, % at 12.5 µM. 0.69% of 350,000 active; in the data active = inhibition above about 41%;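 note: 0% = neutral control wells and 100% = reference inhibitor control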
TROY signal inh: inhibitors of TROY-driven NF-kB signaling, primary screen, Q293 LMP1-TROYcd cells, NF-kB luciferase, uHTS | Q293 LMP1-TROYcd NF-kB luciferase reporter, 4 h | inhibition, % at 10 µM | 0.98% of 360,000 active;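 active = compounds whose plate-normalised and pattern-corrected inhibition of the luciferase reporter signal at the single screening dose is 50% or more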
HSP90 refold inh: HSP90 inhibitors, primary screen, cell lysate, luminescence | Heat shock protein HSP 90 (rabbit reticulocyte lysate; luciferase refolding) | Rabbit reticulocyte lysate, luciferase refolding luminescence, 3 h | inhibition, % at 5.6 µM | 0.91% of 290,000 active;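 active = inhibition above the screen-wide mean plus 3 SD, computed separately per campaign, cut at about 16% in these data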;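 note: 0% = DMSO wells and 100% = 60 µM geldanamycin wells; inhibitors lower the luminescence because luciferase stays unfolded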
aDG glyco conf: alpha-DG glycosylation enhancers, retest, confirmation, single concentration, Pro5-aDG cells. shares compounds with aDG glyco act. IIH6 AlphaLISA; scaled to LARGE-overexpressing B10 cells as 100%. activation, % at 10 µM (by protocol). 17% of 600 active. AID 651671, 2012;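 active = activation of at least 7% in one or more replicates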;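 note: cells exposed to compound for two days before detection; 0% = DMSO-treated Pro5 cells and 100% = DMSO-treated B10-LARGE cells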
* marks the source's active call; other numbers are inactive results.

What do the screens show for `C=CCNC(=S)N/N=C/c1ccc(OCc2ccccc2Cl)cc1`?
aDG glyco act: 6.5*; LGR2 antag: -13.7; TWEAK-Fn14 inh: -5.2; LMP1 NFkB inh: 10.5; TROY signal inh: -28.9; HSP90 refold inh: 4.9; aDG glyco conf: -0.2

Results for O=C(CSc1nc2ccccc2o1)Nc1nc2ccc(Br)cc2s1 ?
aDG glyco act: 0.2; TWEAK-Fn14 inh: -28.9; LMP1 NFkB inh: -2.4; TROY signal inh: 5.1; HSP90 refold inh: 0.7

How did CC(C)NC(=O)Cn1cc(C(=O)C2CC2)c2ccccc21 do in these assays?
aDG glyco act: 11.3*; LGR2 antag: -28.1; TWEAK-Fn14 inh: 4.8; LMP1 NFkB inh: 2.3; TROY signal inh: -11.8; HSP90 refold inh: -4.4; aDG glyco conf: -0.1

What do the screens show for `CC(C)NC(=O)N1C[C@@H]2[C@H](c3ccccc31)[C@H](CO)N2C(=O)c1ccc(F)cc1`?
LGR2 antag: -4.6

What do the screens show for `COCCNc1nc(NCC2CCCCC2)c2sc(-c3ccccc3)cc2n1`?
aDG glyco act: 3.9; LGR2 antag: 12.8; TWEAK-Fn14 inh: 12.3; TROY signal inh: 0.6

How did O=C(C[C@H]1C[C@H]2c3cc(NC(=O)Nc4ccccc4)ccc3O[C@H]2[C@@H](CO)O1)NCc1ccccc1 do in these assays?
LGR2 antag: 18.4

What do the screens show for `Cc1nc(SCC(=O)Nc2cc(C(N)=O)cc(C(N)=O)c2)c2c(C)c(C)sc2n1`?
aDG glyco act: 9.0*; LGR2 antag: 0.0; TWEAK-Fn14 inh: -11.1; LMP1 NFkB inh: -3.9; TROY signal inh: 7.6; HSP90 refold inh: 5.1; aDG glyco conf: 13.2*

Results for N#Cc1cccc(-c2ccc([C@H]3[C@@H](CO)N4CCCCN(C(=O)Nc5cccc(F)c5)C[C@@H]34)cc2)c1 ?
LGR2 antag: 0.8

How did C[C@@H]1CN([C@H](C)CO)C(=O)c2cc(NC(=O)Nc3cccc4ccccc34)ccc2O[C@@H](C)CCCCO[C@H]1CN(C)Cc1ccccc1 do in these assays?
LGR2 antag: 17.4

How did CCOC(=O)NCc1ccc(S(=O)(=O)Nc2ccc(C)cc2)cc1 do in these assays?
aDG glyco act: 0.3; TWEAK-Fn14 inh: -3.0; LMP1 NFkB inh: 3.1; TROY signal inh: 14.7; HSP90 refold inh: 1.0

Results for COc1ccc(C(=O)Nc2ccc3c(c2)C(=O)N(C)C[C@H](OC)[C@@H](C)CN[C@H](C)CO3)cc1 ?
LGR2 antag: 9.6

Results for CC(C)N1CCc2c(sc(NC(=O)C3CCCCC3)c2C(N)=O)C1 ?
aDG glyco act: 8.2*; LGR2 antag: 35.5; TWEAK-Fn14 inh: 13.2; LMP1 NFkB inh: 4.3; TROY signal inh: -5.1; HSP90 refold inh: -1.2; aDG glyco conf: -0.7

Results for CC(C)OC(=O)c1ccccc1C(=O)c1ccc(N)c([N+](=O)[O-])c1 ?
aDG glyco act: 0.2; LGR2 antag: 6.4; TWEAK-Fn14 inh: -0.8; LMP1 NFkB inh: 1.1; TROY signal inh: 7.1; HSP90 refold inh: 3.9

How did CCN1CCc2c(sc(NC(=O)c3ccc(S(=O)(=O)N4CCOCC4)cc3)c2C(N)=O)C1 do in these assays?
aDG glyco act: 88.4*; LGR2 antag: -6.2; TWEAK-Fn14 inh: 7.5; LMP1 NFkB inh: -4.6; TROY signal inh: 4.7; HSP90 refold inh: 0.7; aDG glyco conf: 2.5

Results for O=C(CCc1ccccc1)NC(NC(=S)Nc1cccc(Cl)c1)C(Cl)(Cl)Cl (configuration not stated) ?
aDG glyco act: 7.2*; LGR2 antag: 4.7; TWEAK-Fn14 inh: -7.4; LMP1 NFkB inh: 2.7; TROY signal inh: 14.9; HSP90 refold inh: 0.7; aDG glyco conf: 0.5

What do the screens show for `O=c1oc2cc(OCc3ccc([N+](=O)[O-])cc3)ccc2c2c1CCCC2`?
aDG glyco act: 0.1; TWEAK-Fn14 inh: -33.9; LMP1 NFkB inh: -7.6; TROY signal inh: -45.3; HSP90 refold inh: 2.2

Screens: PubChem BioAssay, several laboratories
